Results taken from ChEMBL document CHEMBL3988442, “University of Dundee, Small-Polar-MMV Screening Library” (2021).

Key:
[1] = molecular target: T1, Aspartate--tRNA(Asp/Asn) ligase (Mycobacterium tuberculosis (strain ATCC 25618 / H37Rv)) (UniProt P9WFW3); assay: Assay for Asp RNA synthetase-1 from Mycobacterium tuberculosis; type: functional; set-up: scale not given: direction of the effect not stated beside the values; conditions: 30 µM; further: in the data most compounds retested in dose-response had high values
T1 sequence (whole entry): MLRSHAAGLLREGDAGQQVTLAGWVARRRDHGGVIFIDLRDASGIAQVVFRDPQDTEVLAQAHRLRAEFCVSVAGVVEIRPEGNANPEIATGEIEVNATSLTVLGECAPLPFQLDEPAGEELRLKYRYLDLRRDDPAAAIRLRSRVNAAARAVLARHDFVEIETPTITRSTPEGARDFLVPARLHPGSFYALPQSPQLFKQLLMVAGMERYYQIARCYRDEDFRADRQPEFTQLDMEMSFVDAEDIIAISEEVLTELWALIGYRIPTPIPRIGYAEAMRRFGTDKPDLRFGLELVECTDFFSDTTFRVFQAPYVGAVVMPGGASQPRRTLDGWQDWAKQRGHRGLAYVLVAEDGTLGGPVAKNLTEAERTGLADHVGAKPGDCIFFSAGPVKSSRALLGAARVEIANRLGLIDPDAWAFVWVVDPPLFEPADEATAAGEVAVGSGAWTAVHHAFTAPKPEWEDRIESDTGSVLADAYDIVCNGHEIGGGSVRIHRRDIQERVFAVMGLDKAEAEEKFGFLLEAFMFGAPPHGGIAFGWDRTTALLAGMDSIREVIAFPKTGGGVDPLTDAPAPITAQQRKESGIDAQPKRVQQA

[2] = molecular target: Shiga toxin 2 (Escherichia coli O157:H7) (UniProt P09385+P09386); assay: E. coli 0.157:H7 Shiga Toxin SOP - stx2 screening assay; type: functional; set-up: scale not given: direction of the effect not stated beside the values; conditions: 30 µM

Compound | Percent Effect [1] [%] | Percent Effect [2] [%]
CC(C)(C)c1nc(CN2CCCC(Cn3cncn3)C2)cs1 (configuration not stated) | 4.23 | 13.2
c1ccc(-c2noc(CN3CCC(c4ccn[nH]4)CC3)n2)cc1 | 0.903 | -15.7
Cc1nc(C)c(C(=O)N2CCCC2c2nnc3n2CCCCC3)s1 (configuration not stated) | -7.53 | -17.2
COc1ccccc1CC(=O)NCc1c(C)nc2cc(=O)[nH]n2c1C | -0.878 | 13.6
COCCOc1ncccc1CNCc1c(C)nn(C)c1N(C)C | -5.91 | 7.43
COCC(=O)NCCn1ccc2c(OC)cccc21 | -1.31 | -26.2
Cc1nn(C)c(C)c1C1COCCN1C(=O)c1n[nH]c2ccccc12 (configuration not stated) | -1.46 | -15.4
Cc1noc2nc(C3CCN(Cc4cccnc4)CC3)cc(C(F)F)c12 | 1.32 | -52.2
CN(C)C(=O)CC1CC2(CCNCC2)c2cc(F)ccc21 (configuration not stated) | 2.15 | 1.21
O=C(NCC(Cc1cccc(F)c1)N1CCCC1=O)c1cnccn1 (configuration not stated) | -5.12 | -15.9
CC(NC(=O)NCCCN(C)S(C)(=O)=O)c1ccncc1 (configuration not stated) | -2.98 | -9.54
CC(C)c1nc(C2CCCN2C(=O)c2nccnc2N)no1 (configuration not stated) | -5.36 | -16.2
O=S(=O)(c1ccccc1)N1CCC2(CCCN2CC2CCCC2)C1 (configuration not stated) | -2.77 | 9.27
Cc1cc2c(=O)n3c(nc2s1)CCN(Cc1ccncc1)CC3 | -2.01 | -22.9
CC(NC1CCN(CCS(C)(=O)=O)CC1)c1ccc(Cl)cc1 (configuration not stated) | 7.04 | -1.87
Cc1ccc(-c2nc(CN3CCc4c(ncn4C)C3)cs2)o1 | -4.21 | 0.313
O=C1CC2(CCN(CCO)CC2)CN1Cc1cc(F)cc(F)c1 | -2.67 | 11.4
O=C(O)c1csc(S(=O)(=O)Nc2cccc(OC(F)F)c2)c1 | -0.5 | -13.1
NC(=O)c1ccc(S(=O)(=O)NC2CCN(Cc3ccccc3)C2=O)cc1 (configuration not stated) | -5.17 | 5.52

Compound | Percent Effect [1] [%] | Percent Effect [2] [%]
Cc1nc(CN2CCCN(CC(=O)Nc3cccnc3)CC2)no1 | 1.58 | 16.4
O=C(c1cnoc1)N1CCC[C@]2(C[C@@H](OCc3ccccn3)CO2)C1 | -4.58 | -20.4
Cn1cc(CN2C[C@@H]3COC[C@@H](C(=O)N4CCCCO4)[C@@H]3C2)cn1 | -1.16 | -15.2
COc1ccc(S(=O)(=O)NCc2cccnc2N(C)C)cc1F | -1.03 | -9.13
CN(CC1(O)CCCCC1)C1CCCN(Cc2noc(C3CC3)n2)C1 (configuration not stated) | -2.39 | 23.8
CCC(C)c1noc(C2CCN(C(=O)c3cccs3)CC2)n1 (configuration not stated) | 4.84 | -48
CC(C)(C)c1ccn(C2(C(=O)O)CCN(c3nccc(N)n3)CC2)n1 | 3.12 | -19.9
c1cnc(NCc2ncn3c2CN(Cc2cccnc2)CCC3)nc1 | -2.66 | -5.14
Cc1noc(C(C)C)c1C(=O)NCc1cccc(N(C)C)c1 | -3.25 | 13.2
O=C(NCCOc1ncc(Cl)cc1Cl)c1ccncc1 | 5.64 | -19.5
N#CCSCCCN1CCCN(C(=O)c2ccccc2)CC1 | -4.83 | -31.2
CC(C)(C)c1nc(CN(Cc2cccs2)C2CCS(=O)(=O)C2)no1 (configuration not stated) | 1.32 | 24.2
CC(C)c1nn(C)c(Cl)c1CNCC(O)c1cccc(F)c1 (configuration not stated) | -0.173 | 10.3
Cc1nnc2n1CCN(C(=O)c1cc(Cl)c(Cl)n1C)C2 | -1.68 | 8.23
CC(C)(C)n1cc(C(=O)N2CCN(Cc3ccccc3F)CC2)cn1 | -1.61 | 20.1
CNC(=O)c1ccc(C(=O)N2CCCC(n3cc(C)cn3)C2)cn1 (configuration not stated) | -5.95 | -41.9
CS(=O)(=O)c1cccc(C(N)c2ccc(F)c(F)c2)c1 (configuration not stated) | -1.19 | -2.5
CCc1nc(CN2CCCN(C(=O)C(C)COC)CC2)cs1 (configuration not stated) | -0.303 | -63.3
CC(C)C(C)NC(=O)Nc1ccc(CS(C)(=O)=O)cc1 (configuration not stated) | 3.12 | -11.6

Compound | Percent Effect [1] [%] | Percent Effect [2] [%]
O=C(CCN1CCCC1=O)NCc1cccnc1Oc1ccccc1 | -8.91 | 8.3
CCS(=O)(=O)N1CCc2ccc(NC(=O)Nc3cccc(SC)c3)cc21 | -4.68 | -22
O=C(CCCn1cncn1)NC1(c2ccccc2)CCC1 | 10.9 | -17.7
Nc1cc(CCC2CN(Cc3ccc(C(=O)O)cc3)CCO2)ccn1 (configuration not stated) | 2.72 | 55.2
CCn1c(Cn2cncn2)nnc1C1CCN(C(=O)CCSC)CC1 | 1.37 | 8.61
COC(=O)CCc1c(C)nc2cc(O)nn2c1C | -3.67 | -37.6
CO[C@H]1CCN(c2ccc(C)nn2)[C@H]1Cc1cnn(C)c1 | 1.39 | 3.96
CCc1cnc(N2CCC(=O)N(CC3CC3)C(C(C)C)C2)nc1 (configuration not stated) | 1.33 | 2.92
Cc1ccccc1-c1cncc(C2CCN(C)CC2)n1 | 2.52 | -4.06
COCC1CCN(C(=O)c2cccc(S(=O)(=O)NCC3(C)COC3)c2)C1 (configuration not stated) | 5.94 | 10.4
Cc1cc(-c2cnc(NCc3cccnc3)nc2C(C)C)on1 | 6.13 | 10.2
CCn1cc(CN2CCCC(c3[nH]ncc3S(C)(=O)=O)C2)cn1 (configuration not stated) | -1.6 | -18.8
Oc1nc(N2CCOCC2)nc2c1CCN(Cc1cccnc1)CC2 | 0.849 | -13.5
Cc1cnn(CC2CCCN2C(=O)c2cn(-c3ccccc3)nc2C)c1 (configuration not stated) | 4.47 | 14.6
COCC(=O)N1CCC(c2nccn2CC2CC2)CC1 | -0.435 | -12.6
COC(=O)CNC(=O)CSCc1nc(O)c2c(C)c(C)sc2n1 | -0.261 | -18.2
O=C1CC(c2ccc(C(=O)O)cc2)c2ncn(-c3cccc(F)c3)c2N1 (configuration not stated) | 7.81 | -17.3
O=C(c1cc(Cl)cc(Cl)c1)N1CCN(c2nccs2)CC1 | -0.345 | -14.9
